The OligoGym collection

Biological target: SPINK6
Assay: pooled miR-30 sensor sort-seq; sequence = guide strand
Conditions: shRNA
Note: reference of the scale not given here.

Sequence | sensor-assay potency score (higher = more potent)
TGCTTTAGGCTAATCTTTCCAC | -0.643
TAAAAAGCAGAAAAGAGCCAGA | -0.281
ACAGTCAACCTGTCCTCCCTGA | -0.55
TAATCTTTCCACCACTTTTCAC | -1.05
TTAGATTCCCGAGTGCAGTAGA | 0.5
TAGACATACATTGAACTCCTCA | -0.369
TGAATTAAAGGAATCCACCAGC | -0.148
TTAGGCTAATCTTTCCACCACT | -0.87
GAACTCACCACAGTCAACCTGT | -0.413
TTTATTGCCATATGTCTGGCCA | -0.38
TTCCCGAGTGCAGTAGACCTTG | -0.732
TATTGCCATATGTCTGGCCATC | -1.73

Biological target: SPOCK1
Assay: as above
Conditions: shRNA

Sequence | sensor-assay potency score (higher = more potent)
TTGCACTTGACCAAATTCGAAG | -1.14
TCATAGTTCATGTCCAACTTGT | 0.349
TTGCACTTGGATGTGTAGGAGT | -0.759
TTCATATTCTAGGTCATCCAGC | -0.469
TTGTCTGTGCAGGCACTCCTTT | -0.821
TTGTCTAGGAAATTGCCGTGGT | 0.282
TAATCATCGTCTCGAAAGCGGT | -1.33
TTCCGCAACTCCTTGTCTGTGC | 0.679
TATTTGTCCACACACCAGCACT | -1.26
